From PubChem BioAssay
The source made the active and inactive calls. Unless noted, how the calls were made is not given here.

Tests used:
[1] = compound effects on lung adenocarcinoma cell viability – A549, calcein-AM fluorescence, 48 h, basal, profiling panel (AID 1162); conditions: higher = more signal; further: test concentration not given here
[2] = compound effects on differentiated 3T3-L1 adipocyte viability – cell-based, 3T3-L1 adipocytes, calcein-AM fluorescence, 48 h, basal, profiling panel (AID 1163); conditions: 3T3-L1 adipocytes viability, higher = more signal; further: test concentration not given here
[3] = compound effects on hepatocellular carcinoma cell viability – HepG2, calcein-AM fluorescence, 48 h, basal, profiling panel (AID 1164); conditions: higher = more signal; further: test concentration not given here
[4] = compound effects on multiple myeloma cell viability – MM1S, calcein-AM fluorescence, 48 h, basal, profiling panel (AID 1165); conditions: higher = more signal; further: test concentration not given here
[5] = calcein-AM signal in unstimulated myeloma cells – cell-based, calcein-AM fluorescence, 48 h, PK04 Diversity Set, profiling panel (AID 1166); conditions: RPMI8226 myeloma viability, higher = more signal;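 further: cells grown under basal conditions without added stimulus; test concentration not given here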
[6] = JC-1 mitochondrial signal, unstimulated HepG2 cells – cell-based, JC-1 fluorescence, 24 h, 100 nL compound, profiling panel (AID 1167); conditions: HepG2 mitochondrial potential, higher = more signal; further: test concentration not given here
[7] = JC-1 mitochondrial signal, unstimulated adipocytes – cell-based, JC-1 fluorescence, 3T3-L1 adipocytes, 24 h, 100 nL compound, profiling panel (AID 1168); conditions: JC-1 mitochondrial fluorescence, higher = more signal, called active from +8 up or from −8 down; further: test concentration not given here
[8] = JC-1 mitochondrial signal, unstimulated myeloma cells – cell-based, JC-1 fluorescence, RPMI8226, 24 h, 100 nL compound, profiling panel (AID 1169); conditions: JC-1 mitochondrial potential fluorescence, higher = more signal; further: test concentration not given here
[9] = JC-1 mitochondrial signal, unstimulated MM1S myeloma – cell-based, JC-1 fluorescence, 24 h, 100 nL compound, profiling panel (AID 1170); conditions: MM1S mitochondrial potential, higher = more signal; further: test concentration not given here
[10] = resazurin metabolic signal in A549 cells – cell-based, resazurin fluorescence, 24 h, PK04 Diversity Set, profiling panel (AID 1171); conditions: A549 viability, higher = more signal, called active from +8 up or from −8 down; further: test concentration not given here
[11] = resazurin metabolic signal in HepG2 cells – cell-based, resazurin fluorescence, 24 h, PK04 Diversity Set, profiling panel (AID 1172); conditions: HepG2 viability, higher = more signal; further: test concentration not given here
[12] = budding yeast growth changes without added modifier – OD600, strain BY4716, 24 h, basal condition, primary screen (AID 1173); conditions: S. cerevisiae BY4716 growth, OD600, 24 h; higher = more signal, called active from +8 up or from −8 down
[13] = viability profiling in MM1S myeloma cells – cell-based, resazurin fluorescence, basal, 24 h, PK04 Diversity Set, profiling panel (AID 1174); conditions: higher = more signal, called active from +8 up or from −8 down; further: test concentration not given here
[14] = target: Dihydroorotate dehydrogenase (quinone), mitochondrial (Plasmodium falciparum (isolate 3D7)) (UniProt Q08210); assay: inhibition of P. falciparum DHODH – biochemical, C-terminal His tag, absorbance 600 nm, primary screen (AID 1175); conditions: PfDHODH enzyme, DCIP absorbance 600 nm; higher = more signal, called active from +8 up or from −8 down;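 further: recombinant parasite enzyme with a five histidine tag at its C terminus; test concentration not given here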
Dihydroorotate dehydrogenase (quinone), mitochondrial (Plasmodium falciparum (isolate 3D7)), sequence (Q08210 whole entry, looked up): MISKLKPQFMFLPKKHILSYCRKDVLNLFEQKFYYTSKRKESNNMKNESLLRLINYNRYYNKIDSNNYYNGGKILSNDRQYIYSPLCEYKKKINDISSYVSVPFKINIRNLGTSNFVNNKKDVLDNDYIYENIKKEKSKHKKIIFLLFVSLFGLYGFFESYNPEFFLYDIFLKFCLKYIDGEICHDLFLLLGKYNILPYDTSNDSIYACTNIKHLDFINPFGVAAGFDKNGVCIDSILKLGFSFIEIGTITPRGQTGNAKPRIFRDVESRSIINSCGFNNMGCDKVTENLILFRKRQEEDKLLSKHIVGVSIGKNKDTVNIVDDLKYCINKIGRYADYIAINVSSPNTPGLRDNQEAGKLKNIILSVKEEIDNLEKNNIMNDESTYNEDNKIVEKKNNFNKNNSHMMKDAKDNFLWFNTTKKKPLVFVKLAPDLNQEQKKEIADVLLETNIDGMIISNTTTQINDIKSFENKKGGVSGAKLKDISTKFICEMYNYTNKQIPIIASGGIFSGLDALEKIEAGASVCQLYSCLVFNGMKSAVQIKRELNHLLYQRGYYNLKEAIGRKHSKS

[15] = inhibition of PAO1 biofilm formation – strain PAO1, LB-PBS medium, absorbance 600 nm, primary screen (AID 1176); further: test concentration not given here; conditions: P. aeruginosa PAO1 growth/biofilm, A600, 12 h; higher = more signal
[16] = growth modulation of vineyard yeast isolate – strain RM11-1a, OD600, basal, 24 h, primary screen (AID 1177);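 further: cultures grown under basal conditions with no added stressor; test concentration not given here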; conditions: S. cerevisiae RM11-1a growth, OD600, 24 h; higher = more signal, called active from +8 up or from −8 down
[17] = growth of efflux-deficient E. coli DRC39 – strain DRC39, OD650, 24 h, E. coli filamentation inducers, primary screen (AID 1178);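 further: growth measured as culture turbidity by optical density at 650 nm; test concentration not given here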; conditions: E. coli DRC39 acrAB, higher = more signal, called active from +8 up or from −8 down
[18] = growth of efflux-deficient E. coli DRC39 – strain DRC39, OD650, 48 h, E. coli filamentation inducers, primary screen (AID 1179);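 further: screen aims at cell division blockers that make cells filament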; conditions: E. coli DRC39 delta-acrAB growth, higher = more signal, called active from +8 up or from −8 down
[19] = viability profiling in RPMI8226 myeloma cells – cell-based, resazurin fluorescence, basal, 24 h, PK04 Diversity Set, profiling panel (AID 1180); conditions: higher = more signal;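 further: RPMI8826 multiple myeloma cell line at 5000 cells per well; test concentration not given here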
[20] = target: E3 ubiquitin-protein ligase XIAP (Homo sapiens) (UniProt P98170); assay: small molecules binding XIAP protein – biophysical, small-molecule microarray, fluorescence 635 nm, primary screen (AID 1181); conditions: higher = more signal;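 further: score merges 667 nm emission and signal to noise over triplicate slides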
E3 ubiquitin-protein ligase XIAP (Homo sapiens), sequence (P98170 whole entry, looked up): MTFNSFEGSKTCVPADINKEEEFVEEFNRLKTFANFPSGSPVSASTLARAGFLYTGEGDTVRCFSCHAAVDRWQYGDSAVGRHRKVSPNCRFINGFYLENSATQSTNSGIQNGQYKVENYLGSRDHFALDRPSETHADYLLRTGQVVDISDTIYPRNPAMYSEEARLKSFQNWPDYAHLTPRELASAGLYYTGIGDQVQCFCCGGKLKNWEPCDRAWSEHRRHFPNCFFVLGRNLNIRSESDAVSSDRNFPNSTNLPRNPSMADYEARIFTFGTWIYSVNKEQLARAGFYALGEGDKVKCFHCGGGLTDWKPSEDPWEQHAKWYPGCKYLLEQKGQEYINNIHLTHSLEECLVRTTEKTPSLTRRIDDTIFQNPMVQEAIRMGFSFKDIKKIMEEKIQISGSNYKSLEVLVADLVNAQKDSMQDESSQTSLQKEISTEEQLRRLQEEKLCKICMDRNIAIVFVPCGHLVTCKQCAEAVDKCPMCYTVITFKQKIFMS

SMILES	z-score [1]	z-score [2]	z-score [3]	z-score [4]	z-score [5]	z-score [6]	z-score [7]	z-score [8]	z-score [9]	z-score [10]	z-score [11]	z-score [12]	z-score [13]	composite z-score [14]	z-score [15]	z-score [16]	z-score [17]	z-score [18]	z-score [19]	composite z-score [20]
COC(=O)[C@@]1(Cc2ccc(OC)cc2)[C@@H]2[C@@H](CC(=O)[C@H]2CC(=O)C(=O)N2CCCC2)CN1C(=O)c1ccccc1	-0.515	0.745	0.681	-2.61	-2.94	0.74	-1.62 (inactive)	-1.01	-0.787	-0.189 (inactive)	-0.437	0.442 (inactive)	-0.526 (inactive)	-0.448 (inactive)	0.274 (inactive)	-0.148 (inactive)	-0.415 (inactive)	-0.394 (inactive)	-1.57	-0.01
CC1CC/C=C\[C@H]2OC34C=CCN(CCN5CCOCC5)C(=O)[C@H]3N(CCCCCCO)C(=O)[C@@H]4C2C(=O)O1 (stereo not given in full)	0.919	0.24	1.1	1.42	-0.575	0.37	-0.44 (inactive)	-0.0357	0.606	-0.116 (inactive)	-0.655	-0.195 (inactive)	-0.513 (inactive)	0.85 (inactive)	-0.717 (inactive)	0.615 (inactive)	0.125 (inactive)	0.602 (inactive)	0.761	0.288
CCCC[C@@H]1C[C@H]1[C@@H](NC(=O)Cc1ccccc1)c1ccc(Cl)cc1	-1.07	-0.669	-1.9	-3.46	-4.66	-4.92	-1.27 (inactive)	-0.906	-2.89	3.48 (inactive)	1.95	0.0658 (inactive)	0.625 (inactive)	-1.36 (inactive)	0.33 (inactive)	0.335 (inactive)	-0.704 (inactive)	-0.162 (inactive)	-4.68	-0.0103
CC(C)CNC(=O)[C@@H]1c2ccccc2C(=O)N(C(C)C)[C@H]1c1ccc(CO)cc1	0.456	1.27	1.15	0.333	1.49	1.49	1.29 (inactive)	0.793	-0.357	-0.174 (inactive)	0.0161	0.294 (inactive)	0.334 (inactive)	-1.57 (inactive)	0.348 (inactive)	-1.19 (inactive)	0.855 (inactive)	1.76 (inactive)	0.609	-0.0434
CC(C)C[C@@H]1NC(=O)[C@@H]2C[C@H](C(=O)O)[C@H](c3ccc(O)cc3)N2C1=O	0.704	0.37	0.285	-1.32	0.126	0.962	-0.773 (inactive)	-0.49	0.3	1.64 (inactive)	-1.68	-0.568 (inactive)	1.18 (inactive)	0.372 (inactive)	0.407 (inactive)	-1.11 (inactive)	2.14 (inactive)	1.94 (inactive)	1.16	0.254
CC(C)C(=C=CC[C@@H](O)c1cccc(OCCO)c1)CCO	0.418	0.114	0.785	0.753	-0.25	0.436	0.258 (inactive)	0.314	-1.18	0.625 (inactive)	0.545	-1.15 (inactive)	0.265 (inactive)	-1.1 (inactive)	0.2 (inactive)	0.0632 (inactive)	0.546 (inactive)	0.423 (inactive)	0.336	-0.127
CC(C)C[C@@H]1NC(=O)[C@H]2C[C@@H](C(=O)NCCCCCCNC(=O)CS)[C@@H](c3ccc(O)cc3)N2C1=O	-0.889	0.197	-0.301	-0.397	0.266	-1.74	0.193 (inactive)	0.486	-5.59e-05	0.0225 (inactive)	0.102	0.153 (inactive)	0.0815 (inactive)	0.31 (inactive)	0.932 (inactive)	0.088 (inactive)	0.236 (inactive)	-0.0073 (inactive)	-0.596	0.101
NC(=O)[C@@]1(CCS(=O)(=O)c2ccccc2)COC(c2ccc(OCCCO)cc2)=N1	-0.339	-0.519	0.344	-0.0256	0.458	-0.522	-0.762 (inactive)	-0.436	-0.942	-0.721 (inactive)	-0.285	0.511 (inactive)	-1.34 (inactive)	-0.809 (inactive)	-0.304 (inactive)	0.0637 (inactive)	-0.223 (inactive)	0.491 (inactive)	-0.318	0.291
CO[C@H]1O[C@H](CO)[C@@H](OC(=O)Nc2ccc3c(c2)OCO3)[C@@H]2OC(=O)[C@@H](Cc3ccccc3)C/C=C/C[C@H](Cc3ccccc3)C(=O)O[C@@H]12	1.9	-2.78	0.843	-0.69	-0.197	0.186	0.912 (inactive)	-0.469	-0.897	-1.64 (inactive)	-1.37	0.904 (inactive)	-2.59 (inactive)	-0.675 (inactive)	0.509 (inactive)	2.14 (inactive)	0.307 (inactive)	0.312 (inactive)	-1.38	0.785
